Screens deposited in PubChem by National Center for Advancing Translational Sciences (NCATS).
HCMV antiviral: qHTS Assay for inhibitors of the human cytomegalovirus (HCMV). HFF cells, HCMV-luciferase reporter, 72 h; stronger effect = lower value. activity change, negative = inhibition, % at 57.5 µM. 410,000 compounds, 4.5% hits. AID 1259415, 2018; in the data active means activity change below about -60%; inconclusive means no clear call, values can overlap the other calls; inactive means above about -39%; further: on the % scale 0 is the no-effect control and ±100 the full control effect
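Two-dose cell screen: HFF monolayers treated with compounds and infected with luciferase-expressing HCMV at 1 PFU/cell, 72 h at 37C, then lysed for luciferase measurement.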
Marburg entry inh: qHTS for inhibitors of binding or entry into cells for Marburg Virus; Marburg virus pseudotyped entry inhibition, cell reporter; Potency, µM (highest dose often 37.8 µM), without a hit: top-dose activity change, negative = inhibition, hits mostly inhibitors; 300,000 compounds, 1.8% hits; AID 540276, 2011; calls by dose curve; tested in HEK293 cells; further: potency means the concentration at half of the fitted maximal effect; on the % scale 0 is the no-effect control and ±100 the full control effect
HCV inh: qHTS Assay for Inhibitors of Hepatitis C Virus (HCV); Huh7.5.1 HCVcc-Cre infection, luciferase reporter, 44 h; Potency, µM (highest dose often 41.8 µM), without a hit: at the highest dose activity change, negative = inhibition, actives largely listed as inhibitors; 340,000 compounds, 3.4% hits; AID 651820, 2012; active means well fitted inhibition curve with a large enough effect; inconclusive means small, poorly fitted or top-dose-only effect, or another doubt; inactive means no such curve, though single readings can be large or run the other way; further: potency means the concentration at half of the fitted maximal effect; on the % scale 0 is the no-effect control and ±100 the full control effect
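Antiviral activity was scored by luciferase reporter output from cells infected with HCVcc-Cre (~0.5 moi) in presence of compound, 44 h infection period, cells seeded 1,000/well 4 h prior.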
SARS PLP yeast: qHTS of Yeast-based Assay for SARS-CoV PLP | S. cerevisiae expressing SARS-CoV PLpro, growth rescue | Potency, µM (top dose mostly 32.9 µM), for the others: at the highest dose activity, positive = growth rescue, hits mostly activators | 330,000 compounds, 0.19% hits | AID 485353, 2010; calls by dose curve; further: potency means the concentration at half of the fitted maximal effect; 0% is about no effect; nearly all actives have a fitted effect of over 55% in size
LASV entry inh: qHTS for Inhibitors of binding or entry into cells for Lassa Virus | Potency, µM (highest dose often 37.9 µM), without a hit: at the top dose activity change, negative = inhibition, actives largely listed as inhibitors | AID 540256, 2011 | Lassa virus pseudotype entry inhibition, cell reporter | 300,000 compounds, 1.2% hits; calls by dose curve; tested in HEK293 cells; further: potency means the concentration at half of the fitted maximal effect; on the % scale 0 is the no-effect control and ±100 the full control effect; nearly all actives have a fitted effect of over 50% in size
FMDV antiviral: High Throughput Screening for Foot and Mouth Disease Virus Antivirals; FMDV antiviral cell-based qHTS; Potency, µM (top dose mostly 57.9 µM), without a hit: at the highest dose activity change, negative = inhibition, hits mostly inhibitors; 410,000 compounds, 1.2% hits; AID 1159524, 2015; calls by dose curve; tested in HEK293T cells; further: read-out not given here; potency means the concentration at half of the fitted maximal effect; on the % scale 0 is the no-effect control and ±100 the full control effect; nearly all actives have a fitted effect of over 45% in size
The depositor's hits bear a star; ? = inconclusive; . = no result given; ! = repeats disagree; [ ] = remark or other dose. An excerpt weighted towards active compounds, which were near 8% of everything screened.

SMILES	HCMV antiviral	Marburg entry inh	HCV inh	SARS PLP yeast	LASV entry inh	FMDV antiviral
COC(=O)c1c(NC(=O)C2CCCCC2)sc2c1CCN(C(C)C)C2	-24	.	-11%	0%	.	?
CCCCn1cc(S(=O)(=O)c2ccccc2)c(=O)c2cc(F)c(N3CCN(CCC)CC3)cc21	-11	.	.	.	-18%[46.1 µM]	-8%
O=C(Nc1ccc(Cl)cc1)Nc1ccc(Cl)c(C(F)(F)F)c1	-99*	.	.	.	.	.
Cc1ccnc(Nc2nc(-c3ccc(F)cc3)cs2)c1	33	?	?	-4%	?	-93%
CS(=O)(=O)c1cccc(-c2nnc(NC(=O)c3ccc(S(=O)(=O)N4CCCC4)cc3)o2)c1	-24	3%	22%	0%	-8%	-8%
C1=NCCc2c1[nH]c1ccccc21	-95*	?	6%	.	5µM*	-2%
COc1ccc(S(=O)(=O)N2c3cc(Cl)ccc3Oc3nc4ccccc4nc32)cc1	-89*	-10%	?	8%	-8%	69%
COc1ccc(CN2C(=O)CN(S(C)(=O)=O)CC2(C)C(=O)Nc2c(C)cccc2C)cc1OC (stereo unspecified)	93	.	.	.	.	-9%
CC(=O)c1c(C)[nH]c(C(=O)CSc2ncnc3sc(-c4ccccc4)cc23)c1C	-77*	?	?	-1%	-1%	0%
O=C(Nc1cccnc1)Nc1cccc(F)c1	-31	.	18%	-4%	.	20%
Cc1ccc(Cl)cc1Nc1sc(C(=O)c2ccc(F)cc2)c(N)c1S(C)(=O)=O	-6	-33%[46.1 µM]	.	.	?	?
O=C1CC(C(=O)N2CCOc3ccc(CN4CCC(Oc5cccnc5)CC4)cc3C2)c2ccccc21 (stereo unspecified)	.	.	.	.	.	-18%
Nc1c(C(=O)OC2CCCCC2)c2nc3ccccc3nc2n1CC1CCCO1 (stereo unspecified)	-12	?	10µM*	-7%	-26%	-16%
COc1cc(-c2ccc3sc(-c4ccsc4)c(C#CCO)c3c2)cc(OC)c1OC	-23	.	3.2µM*	-1%	.	-27%
COc1ccccc1NC(=O)COC(=O)Cc1c[nH]c2ccccc12	170	-2%	?	-3%	11µM*	-25%
CSc1nc(C(=O)NCc2nc(-c3cccc(NC(=O)c4ccc(C)s4)c3)oc2C)cs1	.	.	.	.	.	30%
Cc1nnsc1S(=O)c1ccc(Br)cc1 (stereo unspecified)	-63*	.	-16%	-1%	.	0%
Cc1cc(C)c(NC(=O)c2ccc3nccnc3c2)c(C)c1	-72*	0%[46.1 µM]	3%	-6%	4%	3%
COc1ccc(NS(=O)(=O)c2cc(NC(=O)CCSc3ccccc3)ccc2OC)cc1	-39	?	?	11%	?	24%
Cc1ccccc1OCC(=O)Nc1cc(S(=O)(=O)N2CCOCC2)ccc1N1CCCC1	0	.	?	2%	.	1%
CNc1cc(-c2cccc(OC)c2F)nc2ccnn12	4	.	.	.	.	28%
Cc1ccc(C)c(NC(=S)N/N=C2\CCc3ccccc32)c1	-25	.	10µM*	8%	.	9%
Cc1cc(C)n(C(C)CC(=O)Nc2ccc(C)c(N(C)C)c2)n1 (stereo unspecified)	-14	.	.	.	-10%[46.1 µM]	-17%
CSc1ccccc1OC1CCN(Cc2ccccc2)CC1	11	?	?	-10%	?	-29%
COc1cc(CNc2ncnc3c2[nH]c2ccc(C)cc23)cc(OC)c1	-65*	.	?	0%	.	?
SMILES	HCMV antiviral	Marburg entry inh	HCV inh	SARS PLP yeast	LASV entry inh	FMDV antiviral
Oc1ccc(Br)cc1-c1ccnn1-c1ccccc1	8	8.9µM*	?	-1%	-9%	?
CCc1nc2ccc(C(=O)O)cc2nc1CC	-14	2µM*	-2%	5%	15µM*	?
COCCCNc1ncnc2c1c(-c1ccccc1)cn2-c1ccc(C)c(Cl)c1	-17	.	.	.	2%[46.1 µM]	?
O=C(NCc1ccccc1)C(=O)Nc1cccc(C(=O)O)c1	42	.	13%	0%	.	11µM*
O=C(Nc1cnn(Cc2ccc(Cl)c(Cl)c2)c1)C12CC3CC(CC(C3)C1)C2	68	13µM*	?	-33%	?	0%
N[C@H](Cc1cccc(-c2ccccc2CP(=O)(O)O)c1)C(=O)O	.	6%	.	.	.	.
COC(=O)c1ccc(NC(=O)COc2ccc(C3C(C#N)=C(N)Oc4c3ccc3ccccc43)cc2OC)cc1 (stereo unspecified)	17	-27%	?	0%	?	-6%
CC(C)(C)c1cc(NCCCn2ccnc2)n2ncc(-c3ccc(Cl)cc3)c2n1	-21	?	25µM*	-20%	?	6%
COc1ccc(CNC(=O)CNC(C)c2ccc(F)cc2)cc1 (stereo unspecified)	13	.	8%	-1%	.	-17%
CCC(Sc1nc2ccccc2c2nc(CCc3c(C)n[nH]c3C)nn12)C(=O)Nc1ccccc1F (stereo unspecified)	-2	.	.	.	-1%[46.1 µM]	-20%
CC(C)NC(=O)c1nnc2n1CCN(Cc1cccc3c1OCO3)C2	-13	.	.	.	.	.
COc1ccccc1C(=O)N[C@@H]1c2ccccc2C2(CCN(Cc3cccnc3)CC2)[C@H]1O	.	.	.	.	.	-6%
O=C(O)c1ccccc1C(=O)NNc1ccc(Cl)cc1Cl	-23	.	5%	-1%	.	-9%
Cc1cc2oc(=O)sc2cc1NS(=O)(=O)c1ccccc1	-9	-1%[46.1 µM]	-13%	-10%	11µM*	6%
COc1ccccc1NS(=O)(=O)c1cccc(NC(=O)Nc2ccccc2)c1	?	?	?	-3%	15µM*	?
C/C(=N\NC(=O)c1ccc(Cl)cc1)c1ccccn1	-101*	0.89µM*	3.2µM*	-18%	1.3µM*	?
CN(C)c1cc[n+](CC(=O)Nc2c(Cl)cc(Cl)cc2Cl)cc1	-67*	4%[46.1 µM]	-3%	-2%	10%	-9%
COC(=O)c1c(NC(=O)CSc2nnc(-c3ccco3)n2Cc2ccccc2)sc(C)c1C	20	?	?	14%	-28%	?
C/C(=N\NC(=O)c1n[nH]c2c1CCC2)c1ccco1	-65*	?	-2%	-7%	?	-25%
COc1ccccc1CNC(=O)COC(=O)Cc1c[nH]c2ccccc12	6	19%	16%	1%	-2%	-21%
CC(=O)NC(c1ccc(F)c(F)c1)c1nc(-c2cccc(C(C)C)c2)cs1 (stereo unspecified)	19	.	.	.	.	-23%
